FBA Mtb inh – Mtb FBA enzyme inhibitors, primary screen, biochemical, fluorescence, strain H37Rv; purified M. tuberculosis FBA, fluorescence read-out; 360,000 tested, 2.3% active; Fructose-bisphosphate aldolase (Mycobacterium tuberculosis (strain ATCC 25618 / H37Rv)), …; inhibition, % at 1 µM;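 note: 0% = vehicle and 100% = reference inhibitor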
Target sequence (P9WQA3 whole entry, looked up): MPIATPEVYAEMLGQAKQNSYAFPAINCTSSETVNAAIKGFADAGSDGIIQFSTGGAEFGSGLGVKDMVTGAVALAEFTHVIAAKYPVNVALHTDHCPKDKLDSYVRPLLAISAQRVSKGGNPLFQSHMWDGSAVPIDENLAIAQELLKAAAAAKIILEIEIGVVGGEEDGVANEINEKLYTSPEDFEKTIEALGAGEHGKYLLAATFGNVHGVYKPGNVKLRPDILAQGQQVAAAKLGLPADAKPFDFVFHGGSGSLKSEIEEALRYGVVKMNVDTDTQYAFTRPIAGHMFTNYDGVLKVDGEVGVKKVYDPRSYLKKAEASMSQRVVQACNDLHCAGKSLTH
CCHF vOTU inh – CCHFV vOTU protease inhibitors, primary screen, biochemical, Pep-AMC substrate, fluorescence; AID 651958, 2012; Crimean-Congo hemorrhagic fever virus L polyprotein viral ovarian tumor (vOTU) protease …; 370,000 tested, 0.55% active; inhibition, % at 11.5 µM; in the data active = inhibition above about 30%; note: 0% = vehicle wells with enzyme and 100% = no enzyme wells
RecA splice inh – Mtb RecA intein splicing inhibitors, primary screen, biochemical, fluorescence, HTS; cell-free RecA intein splicing; 290,000 tested, 0.75% active; inhibition, % (no concentration beside the values); AID 2221, 2009; Protein RecA (Mycobacterium tuberculosis (strain ATCC 25618 / H37Rv)), P9WHJ3; in the data active = inhibition above about 30%;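 note: 0% = vehicle wells and 100% = reference inhibitor control wells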
Mtb bLac sens – beta-lactam sensitization of Mtb H37Rv, H37Rv. M. tuberculosis H37Rv growth with meropenem, percent inhibition. inhibition, % at 25 µM. 330,000 tested, 0.27% active; call rule not given here;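 note: growth measured after seven days incubation then overnight dye step; 0% = bacteria only wells and 100% = bacteria with antibiotic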
GDH-TPI counter-1 – GDH-TPI coupling enzyme inhibitors, primary screen, artefact control for M. tuberculosis FBA inhibitor project, biochemical, absorbance, full deck; AID 588335, 2011; inhibition, % at 4.8 µM; 360,000 tested, 1.2% active; GDH-TPI coupled enzyme counterscreen, NADH absorbance; in the data active = inhibition above about 30%;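 note: 0% = DMSO wells and 100% = wells lacking the enzyme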
Mtb FBA inh conf – M. tuberculosis aldolase blockers, biochemical, fluorescence, strain H37Rv, confirmation; shares compounds with FBA Mtb inh; purified M. tuberculosis FBA, fluorescence read-out; inhibition, % at 1 µM; 5,600 tested, 78% active; AID 651616, 2012;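 note: 0% = vehicle wells and 100% = reference inhibitor wells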
GDH-TPI counter-2 – GDH-TPI coupling enzyme inhibitors, artefact control for M. tuberculosis FBA inhibitor project, biochemical, fluorescence, high throughput. shares compounds with FBA Mtb inh. GDH-TPI coupled enzyme counterscreen. inhibition, % at 1 µM. 5,600 tested, 81% active. AID 652141, 2013; in the data active = inhibition above about 10%
* marks the source's active call; other numbers are inactive results; i = inactive; / = no result shown; + = active, no number. Rows were chosen to be rich in hits. Some 4.2% of all compounds tested hit in one or more screens of this group. Cut-off read from the data, not from the text of the source, unless noted: active = inhibition above about 27%; inactive = the rest.

SMILES	FBA Mtb inh	CCHF vOTU inh	RecA splice inh	Mtb bLac sens	GDH-TPI counter-1	Mtb FBA inh conf	GDH-TPI counter-2
COc1ccccc1C(=O)N1CCC2CCN(C(=O)c3ccccc3)C2C1 (stereo not given)	/	-3	/	/	/	/	/
O=C(NCc1cccc(Cl)c1)c1ccc(-c2cccnc2)c2ccoc12	9	-6	/	/	-9	/	/
NNc1ccc2c(C(F)(F)F)cc(C(F)(F)F)nc2n1	30*	-34	-8	-2	6	80*	62*
COc1ccc(-c2nc(-c3ccccc3)c(-c3cc([N+](=O)[O-])ccc3C)[nH]2)cc1OC	1	15	7	58	12	/	/
CCCc1nc2oc(C(=O)OCC)c(N)c2c2c1COC(C)(C)C2	59*	-43	-1	100	17	92*	89*
Cc1ccc(S(=O)(=O)N2CCCCC2)cc1NC(=O)CNc1ccc(C(F)(F)F)cc1	-1	27	1	-6	-2	/	/
CC(=O)Nc1ccc(S(=O)(=O)Nc2cccc(-c3cn4cccnc4n3)c2)cc1	64*	-62	-5	-4	18	-3	-9
CCOCCCNC(=S)NCCCNc1nc2ccc(C)cc2cc1C#N	/	-27	-46	25	/	/	/
COc1ccc(C(=O)OCCCN(C)C2CN(Cc3cn(Cc4ccc([N+](=O)[O-])cc4)nn3)S(=O)(=O)C2)cc1OC (stereo not given)	/	7	/	/	/	/	/
O=C(CNS(=O)(=O)c1cc2ccccc2s1)N1CCN(c2ccccn2)CC1	/	-9	/	/	/	/	/
CCn1c(SCc2ccccc2Cl)nc2nc3c(cc2c1=O)CCCC3	28*	-4	0	/	3	85*	61*
O=C(Cc1cn(Cc2ccccc2)c2ccccc12)Nc1ccc(Nc2cccnc2)cc1	/	13	/	/	/	/	/
Cc1ccc(C(=O)Nn2c(N)c(S(=O)(=O)c3ccc(C)cc3)c3nc4ccccc4nc32)cc1	65*	-14	1	-5	35*	76*	52*
CCOC(=O)COc1nc(-c2ccccc2)cc(-c2ccco2)c1C#N	58*	-15	-2	94	13	138*	127*
CC1CC(C)CN(C(=O)c2cc3c(=O)n4ccccc4nc3s2)C1 (stereo not given)	53*	-38	-27	7	8	+	+
Cc1ccc(/C=C2\SC(=S)N(NS(=O)(=O)c3ccc(C)cc3)C2=O)cc1	-6	-2	8	10	15	/	/
COC(=O)[C@]12C[C@H](CC(=O)NCCCCc3ccccc3)C(=O)N(CCc3ccc(OC)c(OC)c3)C1=C[C@H](C1CCCC1)O[C@@H]2C	/	14	/	/	/	/	/
CCCC(=O)N1CCC[C@]2(CC[C@H](CCC(=O)OCC)O2)C1	/	-6	/	/	/	/	/
COCCCn1c(=N)c(C(N)=S)cc2c(=O)n3cccc(C)c3nc21	73*	-165	i	-1	10	57*	42*
O=C(O)c1ccccc1NC(c1ccccc1)c1ccc2cccnc2c1O (stereo not given)	38*	-7	/	/	13	+	+
CN(C)c1ccc(-c2ccnc3c2CC(C)(C(=O)NCCc2ccccc2)O3)cc1 (stereo not given)	47*	-32	/	/	15	109*	73*
Fc1ccc(NC(=S)Nc2cccc3ccccc23)cc1F	49*	-12	5	1	11	24	17*
Cc1coc2c1c(C)cc1oc(=O)c(Cc3ccccc3)c(C)c12	-2	5	1	22	8	/	/
COCCCN1C(=O)[C@H](CC(=O)NCC23CC4CC(CC(C4)C2)C3)[C@]2(C(=O)OC)CCCCC=C12	/	7	/	/	/	/	/
OCCOCCNc1ncnc2sc(-c3ccccc3)cc12	32*	0	0	15	15	11	15*
CCn1c2ccccc2c2cc(NC(=O)COC(=O)c3cccc(OC)c3)ccc21	/	-8	/	/	/	/	/

Assay outcomes (PubChem BioAssay)
